This is an account of results in article PMC4336329 (PLoS ONE, 2015).

Structures are written as SMILES. Among all 310,000 compounds or so, about 14,000 (4.5%) showed an effect of 50% or more. The effect is printed as a negative number. This excerpt belongs to a sample that is enriched for strong results.
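Also: peak tail current of the secondary pulse compared with the same well before compound.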

In this assay the target is human ether-à-go-go-related gene (hERG) potassium channel (human, UniProt Q12809). The experiment in a line: primary screen, population patch clamp on CHO cells stably expressing hERG; higher = less effect of the substance.
human ether-à-go-go-related gene (hERG) potassium channel, sequence (Q12809 whole entry, looked up): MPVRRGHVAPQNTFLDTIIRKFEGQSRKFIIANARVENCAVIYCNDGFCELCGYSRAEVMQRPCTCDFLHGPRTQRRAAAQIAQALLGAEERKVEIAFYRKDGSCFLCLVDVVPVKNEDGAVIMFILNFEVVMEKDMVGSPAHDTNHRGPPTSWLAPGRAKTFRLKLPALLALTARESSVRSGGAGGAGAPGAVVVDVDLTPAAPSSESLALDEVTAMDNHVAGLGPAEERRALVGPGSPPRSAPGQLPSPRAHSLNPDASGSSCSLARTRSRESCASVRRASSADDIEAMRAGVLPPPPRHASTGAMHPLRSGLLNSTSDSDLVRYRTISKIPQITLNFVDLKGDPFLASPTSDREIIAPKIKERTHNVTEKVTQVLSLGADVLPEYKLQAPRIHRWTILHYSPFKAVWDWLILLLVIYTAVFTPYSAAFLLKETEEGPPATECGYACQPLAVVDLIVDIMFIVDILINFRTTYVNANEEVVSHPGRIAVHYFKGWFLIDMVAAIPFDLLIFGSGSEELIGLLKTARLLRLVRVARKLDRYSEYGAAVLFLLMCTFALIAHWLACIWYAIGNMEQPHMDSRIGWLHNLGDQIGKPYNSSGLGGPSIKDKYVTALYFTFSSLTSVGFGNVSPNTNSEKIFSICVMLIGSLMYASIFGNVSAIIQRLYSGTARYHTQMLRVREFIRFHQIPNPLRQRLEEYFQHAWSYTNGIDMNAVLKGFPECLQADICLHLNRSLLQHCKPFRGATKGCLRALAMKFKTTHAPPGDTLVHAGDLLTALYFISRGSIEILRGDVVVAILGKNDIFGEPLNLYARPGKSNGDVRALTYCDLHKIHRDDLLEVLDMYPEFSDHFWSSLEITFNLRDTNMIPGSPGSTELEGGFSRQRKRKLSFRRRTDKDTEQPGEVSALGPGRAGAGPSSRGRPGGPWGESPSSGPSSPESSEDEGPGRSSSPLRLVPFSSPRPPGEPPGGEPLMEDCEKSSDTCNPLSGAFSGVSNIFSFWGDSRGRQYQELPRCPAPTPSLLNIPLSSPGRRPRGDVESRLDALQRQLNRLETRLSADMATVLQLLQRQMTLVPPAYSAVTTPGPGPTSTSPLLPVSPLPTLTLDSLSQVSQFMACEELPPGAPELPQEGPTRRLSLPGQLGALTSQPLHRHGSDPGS
For the compound `CCN(C1CCCCC1)S(=O)(=O)c1ccc(S(=O)(=O)NCc2ccncc2)cc1`, the “hERG current change (%, negative = inhibition) at 10uM” value was -4.63%.

On to `Cc1cc(N2CCN(c3ccccc3)CC2)n2cc(-c3ccccc3)nc2n1`, for which the “hERG current change (%, negative = inhibition) at 10uM” value is on record as -75.3%. For `CCOC(=O)N1CCC(NC(=O)c2cccs2)CC1`, the “hERG current change (%, negative = inhibition) at 10uM” value worked out at 6.2%.

Turning to `Cc1ccc(S(=O)(=O)N(C)CC(=O)Nc2ccncc2)cc1`, the “hERG current change (%, negative = inhibition) at 10uM” value is on record as -8.2%. Under `Cl.N=c1n(CCN2CCCCC2)c2ccccc2n1CC(O)c1cccc(Br)c1` (stereo not drawn) stands -63.2%; under `Cn1c(=O)c2cc(S(=O)(=O)NCCC(=O)NCCC3=CCCCC3)ccc2n(C)c1=O`, -15.8%. As for `CC(C)(C)NC(=O)c1cnn2c1NC(c1ccc(F)cc1)CC2C(F)(F)F` (stereo not drawn), the figure is 2.13%; as for `CCN(C(=O)c1ccc(S(=O)(=O)N2CCC(C)CC2)cc1)C1CCS(=O)(=O)C1` (stereo not drawn), 7.87%; as for `CN(Cc1nccs1)C(=O)c1ccc(OC2CCN(Cc3ccccn3)CC2)cc1`, -11.5%. Under `COc1c2ccccc2nc2ccccc12` stands 13.3%; under `Oc1c(C=NCc2ccncc2)sc2ccccc12`, -38.4%. Take `CCN(C(=O)COC(=O)c1ccccc1NC(=O)c1ccco1)C1CCS(=O)(=O)C1` (stereo not drawn): the “hERG current change (%, negative = inhibition) at 10uM” value is -72.1%.

With `COc1ccc(Cc2nnc(SCc3nc4ccccc4c(=O)[nH]3)n2C)cc1`, the “hERG current change (%, negative = inhibition) at 10uM” value was -11.9%. Regarding `CC(C)(C)NC(=O)CSC(=Nc1cccc(F)c1)NC#N`, the “hERG current change (%, negative = inhibition) at 10uM” value amounted to 8.94%. Under `CCO[C@@H]1OC(C(=O)NCc2ccccc2)=C[C@H](c2cn(C(C)=O)c3ccccc23)[C@H]1CCCO` stands -82.9%; under `c1cc2c3c(cccc3c1)C(N1CCCCCC1)=N2`, -67%. Under `COc1cccc(-c2cccc(NC(=O)C3CCN(Cc4nccs4)CC3)c2)c1` stands -37.1%. Under `CCc1noc(C)c1C(=O)N1CCCC(N2CCN(c3ccc(F)cc3)CC2)C1` (stereo not drawn) stands -27.2%; under `COc1ccc(NC(C)=O)cc1CNC(=O)CN1CCOCC1`, 19.1%. As to `CCOc1ccccc1NC(=O)Cn1c(=O)n(-c2ccccc2)c(=O)c2oc3ccccc3c21`, the “hERG current change (%, negative = inhibition) at 10uM” value is on record as -16.4%. With `Cc1c(C(=O)N2CCN(S(C)(=O)=O)CC2)oc2ccccc12`, the “hERG current change (%, negative = inhibition) at 10uM” value is reported as 3.49%.

For the compound `Cc1ccc(N2C(=O)CC(N3CCN(C4CCc5ccccc5C4)CC3)C2=O)cc1` (stereo not drawn), the “hERG current change (%, negative = inhibition) at 10uM” value is reported as -75.1%. Under `Cn1nnc2ccccc2c1=O` stands 12.5%; under `COc1ccc(-c2c(C)nc(N)nc2-c2ccc(OCc3ccc(C)cc3)cc2O)cc1OC`, 4.25%; under `O=[N+]([O-])c1cccc(-c2ccc(C(=S)N3CCN(c4ccc(F)cc4)CC3)o2)c1`, 2.61%. Under `CCOc1ccc2nc(NC(=O)Nc3cccs3)sc2c1` stands 18%. Under `COc1cc(OC)c(OC)cc1CNC(=O)c1cc(=O)c2ccccc2o1` stands 8.48%; under `CCCCn1c(SCn2nnc3ccccc3c2=O)nc2cc(S(N)(=O)=O)ccc21`, -34.5%. Turning to `CC(=O)Nc1nc(C)c(Oc2ccc(Cl)cc2Cl)c(=O)[nH]1`, the “hERG current change (%, negative = inhibition) at 10uM” value was 10.5%.

On to `CCOC(=O)c1ccc2ncc(C(=O)OCC)c(NCCN3CCOCC3)c2c1`, for which the “hERG current change (%, negative = inhibition) at 10uM” value is reported as -48.5%.

For `C/C=C/c1cc(CN2CCN(c3ccc(OC)cc3)CC2)c(O)c(OC)c1`, the “hERG current change (%, negative = inhibition) at 10uM” value was -68.7%. Consider `CCN1C(=O)c2cccc3c(NC(=O)c4ccc(OC)c(OC)c4)ccc1c23`, for which the “hERG current change (%, negative = inhibition) at 10uM” value was -68.3%. As for `CCCCn1c(N)nc2ccccc21.Cl`, the figure is -8.47%. As for `CCc1ccc([C@@H]2C[C@H]3CN(Cc4ccccc4OC)C(=O)[C@]34CCCN24)cc1`, the figure is -70.7%.

`Nc1ccc(C(=O)OCC(=O)NC2CCS(=O)(=O)C2)cc1[N+](=O)[O-]` (stereo not drawn): the “hERG current change (%, negative = inhibition) at 10uM” value is listed as -3.78%.

Regarding `Cc1c(Nc2nc3ccccc3nc2NS(=O)(=O)c2cccc(Cl)c2)c(=O)n(-c2ccccc2)n1C`, the “hERG current change (%, negative = inhibition) at 10uM” value is -2.18%. As for `COc1ccc2[nH]cc(C(=O)CN3CCN(C4CCCCC4)CC3)c2c1`, the “hERG current change (%, negative = inhibition) at 10uM” value is recorded as -54.8%.

In the case of `O=C(Nc1ccccc1N1CCCC1)c1ccccc1Cl`, the “hERG current change (%, negative = inhibition) at 10uM” value is given as 6.75%. Under `COCc1cc(C)nc(SCC(=O)Nc2cccc(C)c2)c1C#N` stands 14.2%.

As to `CN(CCN1CCOCC1)C(=O)CC1C(=O)NCCN1Cc1ccccc1F` (stereo not drawn), the “hERG current change (%, negative = inhibition) at 10uM” value came out at 12%.

In the case of `O=C(CN1CCCCCC1)Nc1ccc(Cl)cn1`, the “hERG current change (%, negative = inhibition) at 10uM” value came to 1.45%. As for `Cc1[nH]c2c(C)cccc2c1CN1CCC(CO)(Cc2ccccc2)CC1`, the figure is -62.2%; as for `Cc1cc(=O)n2c3ccccc3n(C)c2n1`, 9.7%; as for `O=C(C1=C[C@H](c2ccc(C(F)(F)F)cc2)C[C@H](OCc2ccc(CO)cc2)O1)N1CCCCCCC1`, -17.7%. `O=C(Cc1csc(NC(=O)c2ccc(F)cc2)n1)NO`: the “hERG current change (%, negative = inhibition) at 10uM” value is recorded as -3.56%.
